These results are taken from PubChem BioAssay (EPA / NIEHS).

The AC50 is the midpoint of the concentration-response curve, whichever way the signal moves.

A short description of test [1]: ATG_PXRE_CIS: Attagene CIS-FACTORIAL HepG2 Assay for human Pregnane X Receptor Element (PXRE) (AID 2282957). The note with it: HepG2 Attagene CIS-FACTORIAL PXRE reporter, mRNA; actives raise or lower the signal. Put shortly:
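Transfect HepG2 with MRTUs (cis promoter elements); dose chemical, incubate 24 h; isolate RNA, RT with oligo(dT), PCR, 6-FAM label, HpaI cut, CE. Gain/loss fit vs DMSO.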

Test [2] can be described thus: ATG_RORE_CIS: Attagene CIS-FACTORIAL HepG2 Assay for human RAR-related Orphan Receptor Element (RORE) (AID 2282959). The note with it: HepG2 Attagene cis-factorial RORE reporter, mRNA; actives raise or lower the signal. Put shortly: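 Transiently transfected HepG2 reporter cells were treated 24 h. Reporter transcripts were detected by RT-PCR and capillary electrophoresis, with bidirectional fitting against DMSO.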

The nature of test [3]: ATG_Sox_CIS: Attagene CIS-FACTORIAL HepG2 Assay for human SRY-box transcription factor (SOX) (AID 2282960). The note with it: HepG2 Attagene cis-factorial SOX reporter, mRNA; actives raise or lower the signal. Summed up:
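Gain- or loss-of-signal endpoint, fitted bidirectionally with DMSO as negative control. Based on reporter mRNA from transfected HepG2 cells harvested 24 h post-treatment and quantified via RT-PCR and capillary electrophoresis.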

Test [4] concerns the target Transcription factor Sp1 (Homo sapiens) (UniProt P08047). Briefly: ATG_Sp1_CIS: Attagene CIS-FACTORIAL HepG2 Assay for human Specificity Protein 1 (Sp1) (AID 2282961). The note with it: HepG2 Sp1 cis-reporter transcription, actives raise or lower the signal. Summed up: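 Endpoint reflects endogenous Sp1 transcriptional activity, not an exogenous fusion protein: HepG2 cells with transfected cis-regulated reporters, 24 h dosing, RT-PCR/capillary electrophoresis mRNA read-out, DMSO-normalised bidirectional fit.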

The nature of test [5]: ATG_SREBP_CIS: Attagene CIS-FACTORIAL HepG2 Assay for human Sterol Regulatory Element Binding (SREBP) (AID 2282962). The note with it: HepG2 Attagene cis-factorial SREBP reporter, mRNA; actives raise or lower the signal. Put shortly: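 HepG2 cells transiently transfected with multiplexed cis-element reporter units report endogenous transcription factor activity. After 24 h of chemical exposure, reporter mRNA was quantified by RT-PCR, 6-FAM labelling, HpaI digestion and capillary electrophoresis; bidirectional fits used DMSO as baseline.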

For test [6], the target named is Signal transducer and activator of transcription 3 (Homo sapiens) (UniProt P40763). The test can be described thus: ATG_STAT3_CIS: Attagene CIS-FACTORIAL HepG2 Assay for human Signal Transducer and Activator of Transcription 3 (STAT3) (AID 2282963). The note with it: HepG2, Attagene cis-factorial STAT3 reporter transcription; actives raise or lower the signal. Put shortly:
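Endogenous STAT3-responsive cis-element activity was read in transiently transfected HepG2 cells after 24 h treatment. Reporter transcripts were quantified via RT-PCR and capillary electrophoresis, with DMSO as negative control and bidirectional curve fitting.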

Test [7] can be described thus: ATG_TA_CIS: Attagene CIS-FACTORIAL HepG2 Assay for human TA Basal Promoter (AID 2282964). The note with it: HepG2 Attagene CIS-factorial TA basal promoter reporter; actives raise or lower the signal. Put shortly:
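Transient MRTU transfection of HepG2 preceded 24 h compound exposure. Reporter mRNA levels were then read by RT-PCR with capillary electrophoresis, and this background-control endpoint was fitted bidirectionally to DMSO.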

The nature of test [8]: ATG_TCF_b_cat_CIS: Attagene CIS-FACTORIAL HepG2 Assay for human T-Cell-Factor with beta-catenin (TCF/b-cat) (AID 2282965). The note with it: HepG2 TCF/beta-catenin cis-reporter transcription, actives raise or lower the signal. Summed up:
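Endogenous transcription factor activity is captured through cis-promoter reporter constructs transiently introduced into human HepG2 liver cells. Induced reporter mRNA is measured after 24 h and fitted bidirectionally relative to DMSO.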

Test [9] can be described thus: ATG_TAL_CIS: Attagene CIS-FACTORIAL HepG2 Assay for human TAL Basal Promoter (AID 2282966).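 Also: background control endpoint measuring basal TAL promoter reporter mRNA not a specific factor.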 The note with it: HepG2 Attagene cis-factorial TAL promoter reporter; actives raise or lower the signal. Put shortly:
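Fluorescence of labelled reporter cDNA fragments, resolved by capillary electrophoresis, gave the readout. Human HepG2 liver cells carried transiently transfected cis-element reporter units and were treated for 24 hours; activity was fitted bidirectionally against DMSO.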

A short description of test [10]: ATG_PPRE_CIS: Attagene CIS-FACTORIAL HepG2 Assay for human Peroxisome Proliferator-activated Response Element (PPRE) (AID 2282958). The note with it: HepG2 PPRE cis-element reporter, Attagene transcription factor profiling; actives raise or lower the signal. Summed up: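 Measured endpoint: PPRE-controlled reporter mRNA, detected by RT-PCR and capillary electrophoresis fluorescence, from transiently transfected HepG2 cells 24 h after dosing. Curves fitted in both directions using DMSO baseline.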

Each structure is given as a SMILES string. The source made the active and inactive calls. The calls were made as follows: active = hit-call score of the fitted dose curve at least 0.9, where 1 is the maximum; inactive = score below 0.9.

Signal transducer and activator of transcription 3 (Homo sapiens), sequence (P40763 whole entry, looked up): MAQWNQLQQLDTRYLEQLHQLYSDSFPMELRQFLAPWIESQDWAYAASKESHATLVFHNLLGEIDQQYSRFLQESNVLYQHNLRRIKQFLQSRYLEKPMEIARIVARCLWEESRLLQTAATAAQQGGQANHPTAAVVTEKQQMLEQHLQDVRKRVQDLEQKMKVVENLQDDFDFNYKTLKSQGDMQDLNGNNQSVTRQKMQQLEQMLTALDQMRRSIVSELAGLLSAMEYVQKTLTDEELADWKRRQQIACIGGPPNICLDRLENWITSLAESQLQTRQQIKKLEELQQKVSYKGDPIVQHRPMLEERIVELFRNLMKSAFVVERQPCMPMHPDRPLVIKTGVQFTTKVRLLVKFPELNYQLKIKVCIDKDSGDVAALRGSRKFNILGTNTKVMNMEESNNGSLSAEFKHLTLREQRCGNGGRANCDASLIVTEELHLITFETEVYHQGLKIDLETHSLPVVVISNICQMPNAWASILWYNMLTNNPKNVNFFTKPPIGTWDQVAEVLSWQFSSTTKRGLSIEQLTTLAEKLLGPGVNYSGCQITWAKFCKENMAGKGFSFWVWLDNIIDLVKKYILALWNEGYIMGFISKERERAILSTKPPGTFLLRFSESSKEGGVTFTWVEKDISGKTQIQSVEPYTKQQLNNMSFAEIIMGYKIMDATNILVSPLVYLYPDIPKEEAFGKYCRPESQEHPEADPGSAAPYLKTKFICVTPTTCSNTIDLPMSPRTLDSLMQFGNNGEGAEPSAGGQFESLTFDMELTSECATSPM
Transcription factor Sp1 (Homo sapiens), sequence (P08047 whole entry, looked up, the tested form may be a part): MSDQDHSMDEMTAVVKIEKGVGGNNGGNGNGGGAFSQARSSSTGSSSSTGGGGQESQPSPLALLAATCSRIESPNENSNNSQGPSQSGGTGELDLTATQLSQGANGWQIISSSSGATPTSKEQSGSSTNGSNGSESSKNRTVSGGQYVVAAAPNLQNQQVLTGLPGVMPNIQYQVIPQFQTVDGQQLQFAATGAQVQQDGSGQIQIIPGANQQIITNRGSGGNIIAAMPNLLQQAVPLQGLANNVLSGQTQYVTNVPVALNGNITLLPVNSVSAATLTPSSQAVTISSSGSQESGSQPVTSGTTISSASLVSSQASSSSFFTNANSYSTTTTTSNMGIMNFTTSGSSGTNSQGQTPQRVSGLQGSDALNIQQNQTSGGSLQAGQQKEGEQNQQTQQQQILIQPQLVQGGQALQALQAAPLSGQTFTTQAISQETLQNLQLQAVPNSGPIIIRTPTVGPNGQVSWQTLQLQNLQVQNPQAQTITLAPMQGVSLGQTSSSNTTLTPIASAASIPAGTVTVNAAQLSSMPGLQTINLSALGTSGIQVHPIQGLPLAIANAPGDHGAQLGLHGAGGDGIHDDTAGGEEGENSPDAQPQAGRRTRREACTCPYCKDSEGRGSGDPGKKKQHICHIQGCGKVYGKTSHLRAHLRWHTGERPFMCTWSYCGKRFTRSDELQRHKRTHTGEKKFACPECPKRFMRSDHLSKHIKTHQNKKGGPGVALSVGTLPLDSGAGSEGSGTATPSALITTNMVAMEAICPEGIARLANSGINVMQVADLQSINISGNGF

On to `S=C1NCCN1`, for which the call in test [1], in test [2], in [3], in test [4], in test [5] and in [6] was inactive. Also, the call in [7], in [8] and in test [9] was inactive.

Consider `Cc1nn(-c2cc(NS(C)(=O)=O)c(Cl)cc2Cl)c(=O)n1C(F)F`, for which the AC50 in [1] was 5.33 µM (active). Further, the compound was called inactive in test [10], in test [2], in test [3], in test [4], in [5] and in [7]. The call in test [8] and in test [9] was inactive.

For `CNC(=O)Oc1cccc2c1OC(C)(C)O2`, the results for the AC50 in test [1], in test [10] and in test [4] were 40.2 µM (active), 50 µM (active) and 50 µM (active), respectively. The compound was called inactive in test [3], in test [5], in test [6], in test [7], in test [8] and in [9].

Regarding `CCNc1nc(Cl)nc(NC(C)(C)C#N)n1`, the concentration at half-maximal activity (AC50) in test [1] was 29.2 µM (active). Further, the call in test [10], in test [2], in [3], in test [4], in test [5] and in test [7] was inactive. Further, the call in test [8] and in test [9] was inactive.

Consider `CSc1nc(NC(C)C)nc(NC(C)C)n1`, for which the AC50 in test [1] was 4.94 µM (active). In addition, the result in test [2], in [3], in test [4], in test [5], in test [6] and in test [7] was inactive. For the same compound, the outcome in test [8] and in test [9] was inactive.

Regarding `CCC(=O)Nc1ccc(Cl)c(Cl)c1`, the AC50 in [1] and in test [5] was 50 µM (active) each time. For the same compound, the result in test [2], in test [3], in [4], in test [6], in test [7] and in [8] was inactive. Also, the outcome in test [9] was inactive.

In the case of `CCC(=NOC/C=C/Cl)C1=C(O)CC(C2CCOCC2)CC1=O` (stereo not given), the compound was classed as inactive in test [1], in test [10], in test [2], in test [3], in [4] and in [5]. Also, the compound was called inactive in test [7], in test [8] and in test [9].

Regarding `CC(Oc1cccc(Cl)c1)C(=O)O` (stereo not given), the result in test [1], in test [10], in [2], in test [3], in test [4] and in test [5] was inactive. Besides, the compound was called inactive in test [7], in test [8] and in test [9].

As to `O=c1ccc(=O)[nH][nH]1`, in [1], the half-maximal activity concentration (AC50) is 26.7 µM (active). Also, the outcome in test [2], in test [3], in test [4], in [5], in [7] and in test [8] was inactive. Besides, in test [9], the compound was called inactive.

In the case of `CN(C)C(=O)Nc1cccc(C(F)(F)F)c1`, the compound was classed as inactive in test [1], in [10], in test [2], in [3], in test [4] and in [5]. Further, the compound was classed as inactive in [7], in test [8] and in test [9].

Take `C#CCC1=C(C)C(OC(=O)C2C(C=C(C)C)C2(C)C)CC1=O` (stereo not given): the concentration at half-maximal activity (AC50) in test [1] was 1.15 µM (active); in [10], 13.2 µM (active); in [3] it was 82 µM (active); in test [4], 50 µM (active); in test [5], 31 µM (active); in test [8], 38.7 µM (active). For the same compound, the AC50 in test [9] is 88.4 µM (active). The result in test [2] and in test [7] was inactive.

Turning to `C[N+]1(C)CCCCC1`, the compound was classed as inactive in [1], in [10], in test [2], in [3], in test [4] and in test [5]. Besides, the compound was classed as inactive in test [7], in test [8] and in test [9].

Take `CC(C)=CC1C(C(=O)OCN2C(=O)C3=C(CCCC3)C2=O)C1(C)C` (stereo not given): the AC50 in test [1] was 13.5 µM (active); in [2] it was 50 µM (active); in test [5], 65.2 µM (active). In addition, the compound was classed as inactive in test [3], in test [4], in test [6], in test [7], in test [8] and in [9].

As for `CCOP(=O)(SC(C)CC)N1CCSC1=O` (stereo not given), the AC50 in test [1] was 22.9 µM (active). Further, the call in test [10], in test [2], in test [3], in [4], in test [5] and in test [7] was inactive. Besides, the compound was called inactive in test [8] and in test [9].

`CCCOCC(=Nc1ccc(Cl)cc1C(F)(F)F)n1ccnc1`: the half-maximal activity concentration (AC50) in [1] was 3.63 µM (active); in [10], 2.67 µM (active); in test [5] it was 7.5 µM (active). The call in test [3], in test [4], in test [6], in test [7], in test [8] and in [9] was inactive.

`CCOP(=O)(NC(C)C)Oc1ccc(SC)c(C)c1` (stereo not given): the half-maximal activity concentration (AC50) was 2.73 µM (active) in [1], 21.4 µM (active) in test [10] and 19.6 µM (active) in test [5]. Also, the result in [2], in test [3], in test [4], in [7], in [8] and in [9] was inactive.

As to `CCOP(=O)(OCC)Oc1cc(C)nc(C(C)C)n1`, the compound was classed as inactive in test [1], in [10], in test [2], in test [3], in test [4] and in test [5]. Further, the outcome in test [7], in test [8] and in test [9] was inactive.

As to `O=C(O)c1cc(Oc2ccc(C(F)(F)F)cc2Cl)ccc1[N+](=O)[O-]`, the AC50 in test [1] is 60 µM (active). In addition, the outcome in test [2], in [3], in test [4], in test [5], in test [7] and in test [8] was inactive. Further, the outcome in test [9] was inactive.
